The results in this text go back to PubChem BioAssay (EPA / NIEHS).

Records with an inconclusive call do not appear. The source made the active and inactive calls. Rule for the calls: active = hit-call score of the fitted dose curve at least 0.9, where 1 is the maximum; inconclusive = response in the unintended direction; inactive = score below 0.9.

The term AC50 denotes the concentration at which the activity in the assay is half-maximal.

Sequence of rat Glutamate, AMPA Site (AMPA), Gria1 (gene 50592) (P19490 whole entry, looked up): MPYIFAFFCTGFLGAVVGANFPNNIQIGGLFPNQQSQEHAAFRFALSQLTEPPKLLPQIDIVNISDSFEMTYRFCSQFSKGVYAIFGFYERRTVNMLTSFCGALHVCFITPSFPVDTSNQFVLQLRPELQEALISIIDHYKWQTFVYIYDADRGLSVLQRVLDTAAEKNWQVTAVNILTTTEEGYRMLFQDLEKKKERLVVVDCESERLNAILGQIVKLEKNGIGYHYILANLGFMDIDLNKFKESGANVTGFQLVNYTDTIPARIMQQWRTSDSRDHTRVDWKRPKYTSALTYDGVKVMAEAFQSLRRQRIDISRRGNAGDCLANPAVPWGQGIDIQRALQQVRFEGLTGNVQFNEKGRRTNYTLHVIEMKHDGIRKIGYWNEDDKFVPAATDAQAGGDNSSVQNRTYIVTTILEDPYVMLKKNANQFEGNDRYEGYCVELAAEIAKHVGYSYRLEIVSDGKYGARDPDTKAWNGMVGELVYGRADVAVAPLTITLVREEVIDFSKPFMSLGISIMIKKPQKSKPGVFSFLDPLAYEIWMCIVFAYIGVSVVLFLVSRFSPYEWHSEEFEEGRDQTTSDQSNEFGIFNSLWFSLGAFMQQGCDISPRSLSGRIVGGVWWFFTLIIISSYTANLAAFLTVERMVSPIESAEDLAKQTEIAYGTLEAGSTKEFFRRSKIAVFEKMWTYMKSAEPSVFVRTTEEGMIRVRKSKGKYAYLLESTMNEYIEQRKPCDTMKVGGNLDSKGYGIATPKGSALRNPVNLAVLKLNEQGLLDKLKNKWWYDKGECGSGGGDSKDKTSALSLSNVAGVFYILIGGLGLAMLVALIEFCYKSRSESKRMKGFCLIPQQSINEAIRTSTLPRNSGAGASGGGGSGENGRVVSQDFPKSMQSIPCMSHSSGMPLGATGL
Sequence of rat Gamma-Aminobutyric Acid Type A Receptor, Non-Selective (GABAR-NonSelective), Gabra1 (gene 29705) (P62813 whole entry, looked up): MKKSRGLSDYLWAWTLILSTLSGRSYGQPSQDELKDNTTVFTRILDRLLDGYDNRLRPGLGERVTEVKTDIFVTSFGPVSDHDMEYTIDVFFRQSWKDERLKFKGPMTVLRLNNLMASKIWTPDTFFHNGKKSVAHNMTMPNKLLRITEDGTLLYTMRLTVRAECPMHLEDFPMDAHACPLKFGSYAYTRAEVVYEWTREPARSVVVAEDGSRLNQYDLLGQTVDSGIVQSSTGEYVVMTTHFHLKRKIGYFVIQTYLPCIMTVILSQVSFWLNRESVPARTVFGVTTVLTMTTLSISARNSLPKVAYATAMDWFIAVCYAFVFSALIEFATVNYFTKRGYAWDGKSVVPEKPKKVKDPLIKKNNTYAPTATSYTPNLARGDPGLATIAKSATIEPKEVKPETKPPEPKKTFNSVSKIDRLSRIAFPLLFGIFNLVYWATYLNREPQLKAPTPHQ

For one experiment, the target named is rat Glutamate, AMPA Site (AMPA), Gria1 (gene 50592) (UniProt P19490). Put plainly: NVS_LGIC_rAMPA: NovaScreen (NVS) Ligand-Gated Ion Channel Assay for rat Glutamate, AMPA Site (AMPA) (AID 2283324). Summed up:
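Rat forebrain membranes; radioligand binding read 1 h after dosing by filtration and scintillation counting. Duplicate single-point screen at 25 uM, then concentration-response to 50 uM for threshold hits (e.g. 30% inhibition); loss of signal vs DMSO.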
With `CC(=O)OCCC(C)C`, the molecule was called inactive.
Regarding `CNCc1ccc(NC(=O)c2c[nH]c3c2C(=O)CCC3)cc1`, the molecule was classed as inactive.
Turning to `O=C(OC[C@H]1O[C@@H](OC(=O)c2cc(O)c(O)c(OC(=O)c3cc(O)c(O)c(O)c3)c2)[C@H](OC(=O)c2cc(O)c(O)c(OC(=O)c3cc(O)c(O)c(O)c3)c2)[C@@H](OC(=O)c2cc(O)c(O)c(OC(=O)c3cc(O)c(O)c(O)c3)c2)[C@@H]1OC(=O)c1cc(O)c(O)c(OC(=O)c2cc(O)c(O)c(O)c2)c1)c1cc(O)c(O)c(OC(=O)c2cc(O)c(O)c(O)c2)c1`, the AC50 was 9440 nM (active).
Turning to `CC(C)=CCCC(C)=CC=O`, the molecule was called inactive.
Still for that read-out and setting: the value for `CC1=CC(=O)CC(C)(C)C1` was “inactive”.
`Cn1c(=O)cc(Oc2ccc(F)cc2F)c2cnc(NCC(C)(C)O)nc21`: the outcome was inactive.
Take `O=C(O)CC(O)C(=O)O` (stereo unspecified): the result was inactive.

Another experiment deals with human Serotonin, 5-Hydroxytryptamine Receptor 3 (5HT3), HTR3A (gene 3359) (UniProt P46098). Put plainly: NVS_LGIC_h5HT3: NovaScreen (NVS) Ligand-Gated Ion Channel Assay for human Serotonin, 5-Hydroxytryptamine Receptor 3 (5HT3) (AID 2283325). The gist of the method: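 Radioligand displacement binding to human 5-HT3 from HEK293 membranes, read by filter-based scintillation counting after 1 h. Screen at 25 uM in duplicate; chemicals passing threshold were retested in concentration-response up to 50 uM.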
Sequence of human Serotonin, 5-Hydroxytryptamine Receptor 3 (5HT3), HTR3A (gene 3359) (P46098 whole entry, looked up): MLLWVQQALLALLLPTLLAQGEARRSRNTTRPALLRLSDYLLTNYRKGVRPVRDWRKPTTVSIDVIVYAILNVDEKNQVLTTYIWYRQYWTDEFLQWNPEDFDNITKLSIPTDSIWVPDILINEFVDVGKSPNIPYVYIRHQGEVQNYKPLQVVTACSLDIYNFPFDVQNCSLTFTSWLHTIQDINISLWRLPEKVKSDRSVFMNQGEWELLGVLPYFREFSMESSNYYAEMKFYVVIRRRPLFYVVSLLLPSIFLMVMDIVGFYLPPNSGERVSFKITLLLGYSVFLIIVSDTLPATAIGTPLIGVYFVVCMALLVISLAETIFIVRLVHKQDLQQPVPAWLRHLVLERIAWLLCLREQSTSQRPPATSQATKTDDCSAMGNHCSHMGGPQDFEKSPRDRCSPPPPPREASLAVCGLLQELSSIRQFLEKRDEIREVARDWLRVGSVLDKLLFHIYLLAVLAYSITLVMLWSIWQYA
Regarding `Cc1[nH]cnc1C[C@H]1CCc2c(C)c3ccccc3n2C1=O`, the AC50 was 2.04 nM (active).
As to `CC(C)=CCC/C(C)=C\CO`, the molecule was called inactive.
Turning to `C=CCCCCCCCCC(=O)O`, the result was inactive.
As to `COc1cccc(-c2ccc(/C=C\CN3CCCCCC3)cc2Cl)c1`, the outcome was inactive.

The target in a further experiment is rat Gamma-Aminobutyric Acid Type A Receptor, Non-Selective (GABAR-NonSelective), Gabra1 (gene 29705) (UniProt P62813). Put plainly: NVS_LGIC_rGABAR_NonSelective: NovaScreen (NVS) Ligand-Gated Ion Channel Assay for rat Gamma-Aminobutyric Acid Type A Receptor, Non-Selective (GABAR-NonSelective) (AID 2283326). Summed up:
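Radioligand displacement on rat whole-brain extract, 1 h, filter scintillation readout; signal loss fitted versus DMSO. Primary screen in duplicate at 25 uM; hits (e.g. ≥30% inhibition) retested in concentration-response up to 50 uM.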
In the case of `CNCc1ccc(NC(=O)c2c[nH]c3c2C(=O)CCC3)cc1`, the molecule was called inactive.
As for `CCN(C(=O)c1cc(C)cc(OC[C@H](C)Nc2ccncc2)c1)C(C)C`, the AC50 is 1130 nM (active).
With `CCOC(=O)c1ccc(C2CCC(NC[C@H](O)COc3ccc(O)c(NS(C)(=O)=O)c3)CC2)cc1` (stereo partly specified), the AC50 is 4640 nM (active).
Take `COCCOc1cc2cc(C(=O)NC3CCN(C(C)C)CC3)n(CC(=O)Nc3ccc(Cl)cn3)c2cn1`: the outcome was inactive.
On to `COc1cccc(-c2ccc(/C=C\CN3CCCCCC3)cc2Cl)c1`, for which the molecule was classed as inactive.
